Potency and outcome data for nine compounds are collected here from PubChem BioAssay (Tox21).

Where “and” joins values, the source holds several entries; their conditions need not be identical. Equal entries are not always repeated. Records with an inconclusive call do not appear. Where a structure was tested more than once in an assay, its records may differ in their call. Calls of active or inactive are those of the source. Unless noted, the call rests on the fitted dose curve; in most records, active means well fitted curve in the direction sought with a large enough effect in the repeat runs; inconclusive means weak or mixed curves; inactive means no such curve, though single readings can be large; an effect the other way counts as inactive or inconclusive.

The nature of assay [1]: qHTS assay to identify small molecule antagonists of the thyroid receptor (TR) signaling pathway - cell viability counter screen (AID 743064). Further: nearly all actives have a fitted effect of over 50% in size. The method, boiled down:
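GH3.TRE-Luc cells, 4 h pre-plating; cpd + T3 1 nM final; 37 °C 23.5 h; CellTiter-Fluor 30 min; fluorescence read.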

For assay [2], the system named is thyroid hormone receptor (rat, GH3 cells). The assay can be described thus: qHTS assay to identify small molecule agonists of the thyroid receptor (TR) signaling pathway (AID 743066; calls by dose curve).
The target in assay [3] is Estrogen receptor (Homo sapiens) (UniProt P03372). The assay can be described thus: qHTS assay to identify small molecule antagonists of the estrogen receptor alpha (ER-alpha) signaling pathway (AID 743069; active means well fitted curve in the direction sought with a large enough effect in the signal ratio in the repeat runs, not every such curve was filed as active; the % refers to the signal ratio). The procedure, abridged:
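ER-alpha-UAS-bla GripTite HEK293 line; 2% charcoal-stripped FBS overnight; plated, 4 hr 37C/5% CO2; cpd in DMSO + 17beta-estradiol, 18 hr 37C; LiveBLAzer B/G FRET substrate 2 hr RT; fluorescence intensity.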
In general terms: Quantitative high-throughput screening tests each substance at several concentrations.

The nature of assay [4]: qHTS assay to identify small molecule antagonists of the estrogen receptor alpha (ER-alpha) signaling pathway - cell viability counter screen (AID 743074; calls by dose curve;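 further: HEK293 cells carrying ER-alpha-UAS-bla reporter stimulated with 17beta-estradiol; nearly all actives have a fitted effect of over 45% in size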).
The target in assay [5] is Estrogen receptor (Homo sapiens) (UniProt P03372). The assay can be described thus: qHTS assay to identify small molecule agonists of the estrogen receptor alpha (ER-alpha) signaling pathway (AID 743075; calls by dose curve;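 further: HEK293 GripTite cells with ER-alpha and UAS-driven beta-lactamase reporter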).
Assay [6] shares this target. The assay can be described thus: qHTS assay to identify small molecule agonists of the estrogen receptor alpha (ER-alpha) signaling pathway using the BG1 cell line (AID 743079). Further: nearly all actives have a fitted effect of over 20% in size.
Assay [7] can be described thus: qHTS assay to identify small molecule antagonists of the estrogen receptor alpha (ER-alpha) signaling pathway using the BG1 cell line (AID 743080; calls by dose curve;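 further: BG1 cells stimulated with 17beta-estradiol alongside compound; series mostly up to about 70 µM; nearly all actives have a fitted effect of over 25% in size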). The procedure, abridged:
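After 5 days in phenol-red-free 10% charcoal-stripped FBS medium, BG1-Luc-4E2 cells were seeded, left 24 h at 37 C, co-treated with compounds and 17beta-estradiol for 21.5 h, then assayed for viability and luciferase.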

Assay [8] is described as follows: qHTS assay to identify small molecule antagonists of the estrogen receptor alpha (ER-alpha) signaling pathway using the BG1 cell line - cell viability counter screen (AID 743081).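 Further: compound given together with 17beta-estradiol as the ER stimulus; series mostly up to about 70 µM; nearly all actives have a fitted effect of over 45% in size.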
For another assay, the target named is Aromatase (Homo sapiens) (UniProt P11511). The assay can be described thus: qHTS assay to identify aromatase inhibitors (AID 743083). Further: series mostly up to about 70 µM; nearly all actives have a fitted effect of over 55% in size.
Assay [9] is described as follows: qHTS assay to identify aromatase inhibitors - cell viability counter screen (AID 743084).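 Further: cells stimulated with testosterone during compound exposure; nearly all actives have a fitted effect of over 55% in size.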
In assay [10] the target is Aryl hydrocarbon receptor (Homo sapiens) (UniProt P35869). The assay can be described thus: qHTS assay to identify small molecule that activate the aryl hydrocarbon receptor (AhR) signaling pathway (AID 743085). Further: nearly all actives have a fitted effect of over 15% in size. Further: potency means the concentration at half of the fitted maximal effect.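 On activation: HG2L7.5c1 human HepG2 liver cells with stably integrated DRE-driven firefly reporter; series mostly up to about 70 µM.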 The procedure, abridged:
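Luminescence read-out: ONE-Glo reagent, 30 min at room temperature, in HG2L7.5c1 HepG2 reporter cells treated 24 h at 37C. Viability was measured beforehand by CellTiter-Fluor fluorescence after 30 min at 37C.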

A short description of assay [11]: qHTS assay to identify small molecule that activate the aryl hydrocarbon receptor (AhR) signaling pathway - cell viability counter screen (AID 743086). Further: series mostly up to about 70 µM; nearly all actives have a fitted effect of over 45% in size. The method, boiled down: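 Cytotoxicity counter screen: CellTiter-Fluor signal (30 min, 37 C) in 4000 HepG2 cells/well carrying the DRE-luciferase reporter, following 24 h compound exposure at 37 C.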
Assay [12] concerns the target Peroxisome proliferator-activated receptor gamma (Homo sapiens) (UniProt P37231). The assay can be described thus: qHTS assay to identify small molecule antagonists of the peroxisome proliferator-activated receptor gamma (PPARg) signaling pathway (AID 743191; calls by dose curve; further: series mostly up to about 63 µM; nearly all actives have a fitted effect of over 30% in size). The procedure, abridged:
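Beta-lactamase reporter under UAS control in HEK293H PPARg-bla cells; compound treatment 17 h at 37C. Read-out: fluorescence intensity after 1 h room-temperature incubation with LiveBLAzer B/G FRET substrate.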

Assay [13] can be described thus: qHTS assay for small molecule agonists of the antioxidant response element (ARE) signaling pathway (AID 743202; active means well fitted activation curve with a large enough effect in the signal ratio in the repeat runs, not every such curve was filed as active; the % refers to the signal ratio). The method, boiled down:
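Quantitative high-throughput format in HepG2 cells bearing an integrated ARE-beta-lactamase reporter. Compound exposure lasted 16 h at 37 C, and fluorescence was read 2 h after adding LiveBLAzer B/G substrate at room temperature.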

Assay [14] can be described thus: qHTS assay for small molecule agonists of the antioxidant response element (ARE) signaling pathway - cell viability counter screen (AID 743203; calls by dose curve; further: nearly all actives have a fitted effect of over 55% in size). The procedure, abridged: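 HepG2 cells carrying ARE-driven beta-lactamase; 2,000 cells/well; 5 hrs plating; compound pinned from DMSO; 16 hrs 37C/5% CO2; CellTiter-Glo added; 30 min RT; luminescence.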
Assay [15] is described as follows: qHTS assay for small molecule activators of the heat shock response signaling pathway - cell viability counter screen (AID 743209). Further: nearly all actives have a fitted effect of over 50% in size. The method, boiled down:
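Luminescence from CellTiter-Glo, added after the beta-lactamase FRET read, gave the viability signal. Cells were HSE-bla HeLa treated with DMSO-dissolved compounds for 5 h at 37 C following overnight plating.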

A short description of assay [16]: qHTS assay for small molecule activators of the heat shock response signaling pathway (AID 743210; active means well fitted activation curve with a large enough effect in the signal ratio in the repeat runs, with a control signal flat, not every such curve was filed as active; the % refers to the signal ratio;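 further: HeLa cells with beta-lactamase reporter driven by heat shock elements; series mostly up to about 63 µM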). The procedure, abridged:
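HeLa HSE-bla cells, overnight plating; cpd in DMSO 5 h, 37 C; LiveBLAzer B/G FRET substrate 2.5 h RT; fluorescence intensity read.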

A short description of assay [17]: qHTS assay to identify small molecule antagonists of the thyroid receptor (TR) signaling pathway (AID 743065). Further: series mostly up to about 70 µM; nearly all actives have a fitted effect of over 55% in size. The method, boiled down:
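Antagonism measured as loss of luciferase signal in GH3 cells stably carrying a TRE-luciferase reporter, co-treated with compound and T3 (1 nM final) for 23.5 h at 37 C. Viability was read in the same well by CellTiter-Fluor.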

Assay [18] is described as follows: qHTS assay to identify small molecule antagonists of the peroxisome proliferator-activated receptor gamma (PPARg) signaling pathway - cell viability counter screen (AID 743194). Further: nearly all actives have a fitted effect of over 55% in size. The procedure, abridged:
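Viability was measured as CellTiter-Glo luminescence in GeneBLAzer PPARg UAS-bla HEK293H cells. These cells had been exposed 17 h at 37 C to compounds together with rosiglitazone at 50 nM final, with the beta-lactamase readout taken in the same wells.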

For assay [19], the target named is Peroxisome proliferator-activated receptor gamma (Homo sapiens) (UniProt P37231). The assay can be described thus: qHTS assay to identify small molecule agonists of the peroxisome proliferator-activated receptor gamma (PPARg) signaling pathway (AID 743094; active means well fitted activation curve with a large enough effect in the signal ratio in the repeat runs, not every such curve was filed as active; the % refers to the signal ratio). The procedure, abridged:
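Beta-lactamase FRET fluorescence was the read-out after a 1 h room-temperature substrate step, following 17 h compound treatment at 37C of HEK293H cells expressing a UAS-driven bla reporter responsive to PPARg.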

Chain of Aryl hydrocarbon receptor (Homo sapiens) (P35869 whole entry, looked up): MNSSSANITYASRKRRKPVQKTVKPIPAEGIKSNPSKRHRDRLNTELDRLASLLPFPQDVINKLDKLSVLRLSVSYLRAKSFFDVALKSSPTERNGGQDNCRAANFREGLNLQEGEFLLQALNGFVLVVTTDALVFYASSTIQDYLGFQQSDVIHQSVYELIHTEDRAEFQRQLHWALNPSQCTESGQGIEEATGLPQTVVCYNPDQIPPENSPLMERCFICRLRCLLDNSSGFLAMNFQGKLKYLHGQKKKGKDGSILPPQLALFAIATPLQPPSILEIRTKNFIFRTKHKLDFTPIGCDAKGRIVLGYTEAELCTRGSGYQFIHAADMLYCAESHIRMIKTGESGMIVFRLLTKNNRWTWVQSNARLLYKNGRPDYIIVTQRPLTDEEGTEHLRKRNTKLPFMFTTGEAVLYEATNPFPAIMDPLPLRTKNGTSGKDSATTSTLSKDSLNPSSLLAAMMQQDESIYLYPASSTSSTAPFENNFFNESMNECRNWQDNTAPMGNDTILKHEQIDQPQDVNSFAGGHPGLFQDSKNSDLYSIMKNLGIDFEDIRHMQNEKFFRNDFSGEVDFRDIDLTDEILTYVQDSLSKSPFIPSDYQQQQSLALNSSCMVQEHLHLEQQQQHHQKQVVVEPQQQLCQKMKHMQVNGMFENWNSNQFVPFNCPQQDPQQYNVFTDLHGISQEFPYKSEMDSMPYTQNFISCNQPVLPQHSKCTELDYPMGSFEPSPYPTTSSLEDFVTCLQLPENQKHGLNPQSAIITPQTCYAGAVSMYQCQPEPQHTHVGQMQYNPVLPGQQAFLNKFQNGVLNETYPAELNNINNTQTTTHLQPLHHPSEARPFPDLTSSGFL
Chain of Estrogen receptor (Homo sapiens) (P03372 whole entry, looked up): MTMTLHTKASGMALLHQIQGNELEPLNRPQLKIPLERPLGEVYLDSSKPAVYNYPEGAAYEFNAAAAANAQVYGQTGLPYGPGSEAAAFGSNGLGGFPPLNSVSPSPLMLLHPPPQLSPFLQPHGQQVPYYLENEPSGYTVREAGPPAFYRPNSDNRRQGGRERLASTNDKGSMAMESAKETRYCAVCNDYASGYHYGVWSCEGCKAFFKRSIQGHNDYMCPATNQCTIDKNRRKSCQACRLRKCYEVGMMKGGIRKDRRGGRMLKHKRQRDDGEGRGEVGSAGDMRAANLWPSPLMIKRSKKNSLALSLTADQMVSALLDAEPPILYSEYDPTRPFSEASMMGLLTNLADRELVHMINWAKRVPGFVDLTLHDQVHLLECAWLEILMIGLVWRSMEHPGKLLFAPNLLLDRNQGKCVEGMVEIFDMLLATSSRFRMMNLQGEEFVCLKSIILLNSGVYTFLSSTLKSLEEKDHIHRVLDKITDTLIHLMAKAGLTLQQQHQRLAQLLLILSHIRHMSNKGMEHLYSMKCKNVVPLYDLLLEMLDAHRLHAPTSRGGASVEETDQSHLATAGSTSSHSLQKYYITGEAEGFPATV
Chain of Aromatase (Homo sapiens) (P11511 whole entry, looked up): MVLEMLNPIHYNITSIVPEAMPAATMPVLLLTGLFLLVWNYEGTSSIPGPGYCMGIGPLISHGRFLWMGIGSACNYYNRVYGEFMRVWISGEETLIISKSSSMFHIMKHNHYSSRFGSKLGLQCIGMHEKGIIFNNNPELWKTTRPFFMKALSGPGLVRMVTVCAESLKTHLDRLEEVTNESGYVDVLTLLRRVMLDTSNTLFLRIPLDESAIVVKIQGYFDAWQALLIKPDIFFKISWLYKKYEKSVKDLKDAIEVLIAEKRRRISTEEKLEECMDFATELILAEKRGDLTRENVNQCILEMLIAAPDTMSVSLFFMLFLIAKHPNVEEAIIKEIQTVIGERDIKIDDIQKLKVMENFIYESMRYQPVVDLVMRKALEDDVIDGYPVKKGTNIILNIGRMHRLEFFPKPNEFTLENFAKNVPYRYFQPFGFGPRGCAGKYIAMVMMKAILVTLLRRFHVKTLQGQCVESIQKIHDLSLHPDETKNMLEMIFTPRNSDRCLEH
Chain of Peroxisome proliferator-activated receptor gamma (Homo sapiens) (P37231 whole entry, looked up): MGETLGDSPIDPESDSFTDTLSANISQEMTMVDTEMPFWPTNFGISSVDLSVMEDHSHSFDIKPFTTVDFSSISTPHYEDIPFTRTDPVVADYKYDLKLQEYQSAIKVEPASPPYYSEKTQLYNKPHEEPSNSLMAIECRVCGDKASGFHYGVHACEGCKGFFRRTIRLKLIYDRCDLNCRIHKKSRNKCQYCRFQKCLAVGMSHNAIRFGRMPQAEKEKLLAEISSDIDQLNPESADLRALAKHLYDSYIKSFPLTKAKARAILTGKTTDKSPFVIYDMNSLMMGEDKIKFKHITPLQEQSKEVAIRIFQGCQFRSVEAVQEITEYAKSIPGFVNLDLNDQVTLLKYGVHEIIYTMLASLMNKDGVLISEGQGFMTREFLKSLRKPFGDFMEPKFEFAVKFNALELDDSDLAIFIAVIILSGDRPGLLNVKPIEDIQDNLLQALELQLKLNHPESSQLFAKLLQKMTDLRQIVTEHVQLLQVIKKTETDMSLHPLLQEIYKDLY

Take `CC(C)(C)NCCNC(C)(C)C`: the Potency result (in assay [1]; in assay [5]; in [6]; in [8]; with Aromatase (Homo sapiens); in [9]) was “inactive” in each case. Moreover, the Potency result in assay [10], in [11], in assay [12], in [13] and in assay [14] was “inactive” throughout. Also, the compound was called inactive in [2], in [3], in assay [4], in assay [7], in assay [15] and in assay [16].
As to `NC(=O)c1cn(Cc2c(F)cccc2F)nn1`, the Potency entry in assay [1], in assay [17], in assay [8], in assay [11], in [13] and in assay [14] was “inactive” each time. Also, the compound was called inactive in assay [2], in [4], in assay [18], in assay [15] and in assay [16].
Turning to `CC(=O)CC(C)C`, the Potency entry in assay [1], in assay [17], in [9], in [11], in assay [12] and in assay [13] was “inactive” in each case. The Potency result in [14] is “inactive”. The compound was classed as inactive in [2], in [4], in assay [19] and in assay [15].
As for `CCc1ccc(O)c(OC)c1`, the Potency result (in assay [1]; in assay [8]; with Aromatase (Homo sapiens); in [9]; in [10]; in [11]) was “inactive” each time. Further, the Potency result in [12], in assay [13] and in assay [14] was “inactive” each time. The call in [2], in assay [4], in [19], in [18], in assay [15] and in [16] was inactive.
Regarding `N[C@H](C(=O)O)c1ccc(O)cc1`, the Potency entry (in [1]; in assay [5]; in assay [6]; in assay [8]; with Aromatase (Homo sapiens); in assay [9]) was “inactive” throughout. Also, the Potency result in assay [10], in assay [11], in assay [12], in assay [13] and in assay [14] was “inactive” throughout. Also, the compound was classed as inactive in assay [3], in assay [4], in [7], in assay [19], in assay [18] and in assay [16].
As for `N#Cc1ccc(C2CCCc3cncn32)cc1` (stereo not drawn), the Potency result in [1], in assay [5], in [6], in assay [8], in assay [9] and in assay [10] was “inactive” each time. In addition, the Potency entry in assay [11] and in assay [14] was “inactive” throughout. The compound was classed as inactive in assay [7], in assay [19], in assay [15] and in assay [16].
On to `COC(=O)c1c(Cl)c(Cl)c(C(=O)OC)c(Cl)c1Cl`, for which the Potency entry (in [1]; in assay [5]; in [6]; in assay [8]; in the assay with Aromatase (Homo sapiens); in assay [9]) was “inactive” throughout. Also, the Potency result in assay [11], in [12] and in [14] was “inactive” in each case. Moreover, the compound was called inactive in assay [2], in assay [4], in assay [7], in assay [18], in assay [15] and in assay [16]. In addition, in assay [10], the Potency entry was “inactive and 48.6 µM (active)”.
Take `CCCN1CCCC[C@H]1C(=O)Nc1c(C)cccc1C`: the Potency entry (in assay [1]; in [8]; with Aromatase (Homo sapiens); in [9]; in assay [10]; in [11]) was “inactive” throughout. Besides, the Potency result in [13] and in assay [14] was “inactive” in each case. Further, the compound was classed as inactive in [2], in [4], in assay [18], in [15] and in assay [16].
In the case of `CCCCNC(=O)NCCCC`, the Potency entry (in assay [1]; in assay [5]; in assay [6]; in [8]; with Aromatase (Homo sapiens); in assay [9]) was “inactive” each time. Further, the Potency result in assay [10], in assay [11], in [12] and in assay [14] was “inactive” in each case. Moreover, the outcome in assay [3], in assay [4], in assay [7], in assay [19], in assay [15] and in assay [16] was inactive.
